# A selection: hits, their analogues and other compounds. The true share with any hit is near 2.2%.
# Pin1 inhibitor: human Pin1 inhibition | Pin1 FP peptide displacement, HiFluor488, 10 min | Q13526 | 390,000 tested, 0.009% active | Potency, µM (doses to about 115 µM), for the others: at the top dose activity, negative = inhibition, actives largely listed as inhibitors; active = well fitted inhibition curve with a large enough effect in the polarisation, with a control signal flat, not every such curve was filed as active; inconclusive = small, poorly fitted or top-dose-only effect, or effect the other way, or a change in a side signal; inactive = no such curve, though single readings can be large or run the other way; the % refers to the polarisation; also: % is scaled to controls: 0 for no effect and ±100 for the full control effect
# Target sequence (Q13526 whole entry, looked up): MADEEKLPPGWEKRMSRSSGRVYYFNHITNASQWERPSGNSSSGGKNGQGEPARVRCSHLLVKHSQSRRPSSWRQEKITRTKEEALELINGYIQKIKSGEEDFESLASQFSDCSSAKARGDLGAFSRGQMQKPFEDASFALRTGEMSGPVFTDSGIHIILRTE
# A549 tox: counter-screen for Nrf2 inhibitors: cytotoxicity in A549 cells; A549 ARE-Fluc cells, CellTiter-Fluor viability, 18-24 h; Potency, µM (doses to about 46 µM), for inactives: top-dose activity change, negative = cytotoxicity, usual class: inhibitors; 390,000 tested, 0.16% active; also: % is scaled to controls: 0 for no effect and ±100 for the full control effect
#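 Cytotoxicity counterscreen: CellTiter-Fluor fluorescence was measured in A549 ARE_Fluc cells after 18-24 h of compound exposure in a concentration series. The subsequent BugLite luminescent read reports ARE-luciferase activity.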
# Nrf2 block: blocks Nrf2 signaling | 360,000 tested, 2.1% active | Potency, µM (doses to about 46 µM), for the others: top-dose activity change, negative = inhibition, hits mostly inhibitors | A549 ARE-Fluc reporter, luciferase luminescence, 18-24 h; also: % is scaled to controls: 0 for no effect and ±100 for the full control effect; nearly all actives have a fitted effect of over 60% in size
#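 A549 ARE_Fluc cells (5000/well, 5% FBS OPTI-MEM) pre-incubated 2 h, then treated with compounds 18-24 h at 37C/5% CO2 in concentration-response. CellTiter-Fluor viability read first; BugLite luciferase luminescence after 15 min at room temperature gives Nrf2 activity.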
# Nrf2 activator: Nrf2 pathway activation. AREc32 ARE-luciferase reporter (MCF7-derived line), luminescence, 24 h. Potency, µM (titrated, usually from 46.1 µM), inactives show at the highest dose activation, actives largely listed as activators. 410,000 tested, 0.31% active. AID 624171; also: % of control where 0% means no effect; nearly all actives have a fitted effect of over 65% in size
#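 Each well held 1000 AREc32 cells, which were incubated with compound for 24 hr at 37 deg C after overnight attachment, and ARE reporter activity was quantified by firefly luciferase luminescence.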
# An asterisk follows results filed as active; ? = inconclusive; . = no result shown; [ ] = another dose, or the depositor's remark. Unless noted, calls follow the shape of the dose curve; as a rule, active = well fitted curve in the direction sought with a large enough effect; inconclusive = small, poorly fitted or top-dose-only effect, or another doubt; inactive = no such curve, though single readings can be large; an effect the other way counts as inactive or inconclusive. Potency is read from the fitted curve at half-maximal effect.
SMILES,Pin1 inhibitor,A549 tox,Nrf2 block,Nrf2 activator
CC(C)(C)C1C/C(=C/c2ccccn2)C(=O)/C(=C/c2ccccn2)C1 (stereo not given),-9%,5.8µM*,5.8µM*,?
O=C(CSc1ncnc2c1oc1ccccc12)c1cccs1,13%,-3%,?,3.5µM*
COCC(=O)N/N=C/c1c(C)[nH]n(-c2ccccc2)c1=O,-2%,?,15µM*,2%
CN(C)CCNC(=O)c1ccccc1,3%,-9%,7%,3%
C=CCNc1nc2c(c(=O)n(C)c(=O)n2C)n1CCCCCC,?,-22%,4.1µM*,3%
CCOc1ccc(NC(=O)c2ccc3nc(C(C)C)oc3c2)cc1,-1%,-1%,.,2%
O=C(COC(=O)c1nc(Cl)c(Cl)c(Cl)c1Cl)c1ccc[nH]1,7%,-6%,20%,22µM*
CCCN(C(=O)c1cc2c(=O)[nH]c3ccc(C)cc3c2s1)c1ccc(CC)cc1,-3%,7%,1%,-1%
Clc1cccc(OCc2nc(-c3ccncc3)n[nH]2)c1,2%,-1%,21µM*,0%
CC1(C)CC2CC(C)(CN2c2ncnc3ccccc23)C1 (stereo not given),-9%,?,10µM*,0%
COCC1CCCCN1C(=O)c1cc(COc2ccc3ncccc3c2)on1 (stereo not given),-1%,-7%,?,0%
COc1cc2ncc(S(=O)(=O)c3ccccc3)c(N3CCCC(C)C3)c2cc1OC (stereo not given),-2%,?,23µM*,-5%
O=C(NCc1ccco1)c1ccc2c(c1)N(Cc1ccc(Cl)cc1)C(=O)c1ccccc1S2=O (stereo not given),15%,-11%,-28%,5%
COc1c(C)cc(NS(=O)(=O)c2ccc3c(c2)OCCO3)cc1C,0%,-10%,23µM*,6%
CC(=O)NC(c1cc(Cl)c2cccnc2c1O)C(C)C (stereo not given),0%,-12%,21µM*,0%
CCNC(=O)/C(C#N)=C/c1c(N(Cc2ccccc2)Cc2ccccc2)nc2ccccn2c1=O,?,?,?,4%
COc1ccccc1-c1c(C)nn2c(N3CCN(c4ccc(F)cc4)CC3)cc(C)nc12,2%,-11%,.,0%
Cc1noc(C)c1S(=O)(=O)N(CC(=O)Nc1ccc(C(F)(F)F)cc1)c1ccc(C(C)C)cc1,-1%,-13%,16µM*,4%
O=C(NCc1ccccc1Cl)c1ccccc1NC(=O)c1nsc2ccccc12,8%,14%,.,9%
O=S(=O)(c1ccc2c(c1)OCCO2)N1CCN(S(=O)(=O)c2c(F)ccc(O)c2F)CC1,27%,7%,-12%,.
O=C(CN1CCN(Cc2ccc(F)cc2Cl)S1(=O)=O)Nc1ccc(F)cc1,9%,-1%,-18%,1%
COC(=O)c1ccccc1NC(=O)c1ccco1,1%,7%,.,24%
O=C(OCC#CCSc1nnc(-c2cccc3ccccc23)o1)c1sc2ccccc2c1Cl,8%,0%,1%,.
CC(=O)N1CCN(c2cccc(Nc3nn4c(=O)c5ccccc5nc4s3)c2)CC1,1%,.,.,.
CC(C)CC(COCc1ccc(Cl)cc1)N1CCN(C(=O)c2ccc(Cl)cc2Cl)CCC1=O (stereo not given),-2%,?,21µM*,-1%
SMILES,Pin1 inhibitor,A549 tox,Nrf2 block,Nrf2 activator
Cc1ccc(/C=C/C(=O)N2CCc3ccccc32)o1,?,0%,?,11µM*
CC(C)COc1ccc(C(=O)Nc2ccc(NC(=O)c3ccco3)c(Cl)c2)cc1,1%,?,16µM*,0%
Cc1ccc(NC(=S)Nc2ccc(C(C)C)cc2)cc1S(=O)(=O)N1CCCCCC1,1%,?,12µM*,11%
CCOC(=O)N1CCN(C(=O)c2ccc3nc(SCc4ccc(F)cc4)n(C)c3c2)CC1,6%,-4%,16µM*,3%
Cc1ccc(S(=O)(=O)Nc2ccc(NS(=O)(=O)c3ccc(C)cc3)c3ncccc23)cc1,21%,-6%,?,.
Cc1ccc(NC(=O)c2cccs2)cc1[N+](=O)[O-],5%,-11%,?,14µM*
COc1ccc(CCNC(=O)CCn2c(=O)c3ccccc3n(Cc3cc(C)ccc3C)c2=O)cc1OC,-1%,-7%,-3%,1%
